A selection: hits, their analogues and other compounds. The true share with any hit is near 1.4%.
S1P2 blocker – S1P2 (human) receptor antagonism | cell-based S1P2 antagonist assay, inhibition at 5 uM | inhibition, % at 5 µM | 0.21% of 97,000 active; in the data active = inhibition above about 45%;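 note: CRE beta-lactamase reporter cells expressing human S1P2 stimulated with S1P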
GALR2 agonist – GALR2 (human) receptor agonism; GALR2-expressing cells, agonist activation read-out; activation, % (no concentration beside the values); 0.48% of 140,000 active; AID 803; in the data active = activation above about 5%, passing the limit was not always enough
GALR2 antag – GALR2 (human) receptor antagonism. inhibition, % at 4 µM. 0.39% of 140,000 active. GALR2-expressing cells, antagonist mode. O43603; in the data active = inhibition above about 27%;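 note: cells stimulated with galanin 1-16 at roughly its EC80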
Smad3 FoxH1 inh – Smad3 (human) transcription factor binding inhibition. P84022. TR-FRET Smad3/Dy647-FoxH1 peptide binding, europium anti-His. inhibition, % at 25 µM. 0.29% of 88,000 active;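 active = compounds that reduce the energy-transfer binding signal between the protein and its labelled peptide by more than half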
Target sequence (P84022 whole entry, looked up): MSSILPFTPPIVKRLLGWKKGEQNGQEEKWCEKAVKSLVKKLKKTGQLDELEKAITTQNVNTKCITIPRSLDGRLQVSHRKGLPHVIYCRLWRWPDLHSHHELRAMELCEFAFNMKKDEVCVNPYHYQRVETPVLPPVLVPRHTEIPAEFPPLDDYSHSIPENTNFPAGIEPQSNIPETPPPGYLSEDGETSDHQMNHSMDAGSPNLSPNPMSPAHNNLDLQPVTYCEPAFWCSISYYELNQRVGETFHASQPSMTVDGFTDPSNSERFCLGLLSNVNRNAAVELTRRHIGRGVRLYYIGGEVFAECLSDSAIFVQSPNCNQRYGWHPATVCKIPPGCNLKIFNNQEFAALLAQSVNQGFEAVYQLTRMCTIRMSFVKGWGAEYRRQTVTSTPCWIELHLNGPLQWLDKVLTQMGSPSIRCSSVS
MT1-MMP txn act – MT1-MMP promoter transcription activation; activation factor at 10 µM; HT1080 MT1-MMP promoter luciferase reporter, luminescence, overnight; active compounds read high; 0.16% of 86,000 active;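 active = activation factor of at least 2 for MT1-MMP transcription at 10 µM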
S1P2 ag – S1P2 (human) receptor agonism; AID 729; 0.46% of 97,000 active; O95136; activation, % at 4.5 µM; S1P2-expressing cell line, agonist reporter read-out; in the data active = activation above about 16%
GALR2 agon conf – GALR2 (human) agonism confirmed. shares compounds with GALR2 agonist. GALR2-expressing cells, agonist activation. activation, % at 5.6 µM. 10% of 460 active; in the data active = activation above about 8.4%
BLA activ ctr – counter-screen for GALR2 agonists: beta-lactamase reporter activators | AID 865 | activation, % at 5.6 µM | 10% of 460 active | CHO NFAT-bla reporter, beta-lactamase FRET activation | shares compounds with GALR2 agonist;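 active = activation above the screen-wide mean activation plus 3 SD, cut at about 8% in these data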
Numbers stand for hits; 0 = inactive; - = not tested or not shown.

SMILES	S1P2 blocker	GALR2 agonist	GALR2 antag	Smad3 FoxH1 inh	MT1-MMP txn act	S1P2 ag	GALR2 agon conf	BLA activ ctr
COc1ccc(-c2nc(C#N)c(NCc3ccc(C)cc3)o2)cc1OC	0	0	0	0	0	0	-	-
Cc1ccc(/C=N/NC(=O)c2ccc(C(=O)N/N=C/c3ccc(C)s3)o2)s1	0	30.2	0	-	-	0	0	14.3
CC(=O)c1ccc2c3c(cccc13)C(=O)N(c1c(C)nn(C)c1C)C2=O	0	20.4	0	0	0	0	0	0
CC(CC(=O)O)(CC(=O)O)c1ccccc1	-	-	-	0	-	-	-	-
COC(=O)c1cc(NC(=O)CSc2nncn2C)cc(C(=O)OC)c1	0	15.9	0	0	0	0	0	0
COC(=O)C1=CN(CC2CCCO2)C=C(C(=O)OC)C1c1ccccc1C(F)(F)F (centres undefined)	0	11.9	0	0	0	0	0	0
CC1CCCN(c2c([N+](=O)[O-])c(=O)oc3ccccc23)C1 (centres undefined)	0	27.8	0	-	-	0	0	0
CCN(CC)c1ccc(NC(=O)COC(=O)/C=C/c2nc3ccccc3s2)cc1	-	0	0	-	-	-	-	-
Cc1nc2ccccc2n1CCc1nc2c3ccccc3nc(SCC(=O)NCc3ccco3)n2n1	0	8.7	0	0	0	0	0	0
Cn1c(=O)oc2cc(S(=O)(=O)N3CCCC(C(=O)Nc4ccccn4)C3)ccc21 (centres undefined)	0	16.9	0	0	-	0	0	0
CCOC(=O)c1ccc(NC(=S)N2CCSC2c2ccc(Cl)cc2)cc1 (centres undefined)	-	8.8	0	-	-	-	9.4	18.1
O=C(O)[C@@H]1[C@H](C(=O)NCc2ccncc2)[C@@H]2C=C[C@H]1O2	-	-	-	0	-	-	-	-
Cc1cc(C)c2c(SCc3ccc(Cl)cc3Cl)nc(N)nc2n1	-	-	-	0	-	-	-	-
O=C1C2C3C=CC(C3)C2C(=O)N1/N=C/c1cn(Cc2ccccc2)c2ccccc12 (centres undefined)	0	0	0	-	-	0	-	-
O=C(O)c1cncc(C(=O)O)c1	-	-	-	0	-	-	-	-
COCCNC(=S)N/N=C/c1ccccc1C(=O)O	0	0	0	-	-	0	-	-
CN1CCN(Cc2nc3cccc4c3c([n+]2[O-])-c2ccccc2-4)CC1	-	-	-	0	-	-	-	-
O=C1c2ccccc2C(=O)N1C[C@]1(C(=O)O)NCCS1(=O)=O	-	-	-	0	-	-	-	-
c1ccc2cc(-c3cc(-c4cc(-c5ccc6ccccc6c5)on4)no3)ccc2c1	-	-	-	0	-	-	-	-
O=C(O)CSc1cc(-c2ccccc2)nc2ccccc12	-	-	-	0	-	-	-	-
Nc1nc(C(=O)O)c(N=Nc2ccccc2)c(=O)[nH]1	-	-	-	0	-	-	-	-
CC1(C)CC(=O)C2=C(C1)N(CCN1CCOCC1)C1=C(C(=O)CC(C)(C)C1)C2c1cccc(Cl)c1	0	0	0	0	0	0	0	0
C[C@@H](C(=O)N[C@@H](CO)Cc1ccccc1)[C@H]1C[C@]1(C)[C@H](NC(=O)OCc1ccccc1)c1ccccc1	-	-	-	-	0	-	-	-
COc1cccc(/C=N/NC(=O)CCc2c(C)n[nH]c2C)c1	0	14.1	0	0	0	0	0	0
Cc1cc(=O)oc2c(OS(C)(=O)=O)c(OS(C)(=O)=O)ccc12	-	-	-	0	-	-	-	-
SMILES	S1P2 blocker	GALR2 agonist	GALR2 antag	Smad3 FoxH1 inh	MT1-MMP txn act	S1P2 ag	GALR2 agon conf	BLA activ ctr
CCc1nc2ccccc2c(C(=O)OCC(=O)Nc2ccc(S(=O)(=O)N3CCOCC3)cc2)c1C	-	0	0	0	0	-	-	-
Cc1ccc(C(=O)N/C(=C\c2cccs2)C(=O)NCc2cccnc2)cc1	-	0	0	-	-	-	-	-
CSc1nnc(-c2ccccc2Cl)n1N	0	0	0	0	0	0	-	-
CCN(CC)c1ccc2cc(S(=O)(=O)c3ccc(Cl)cc3)c(=O)oc2c1	-	43.2	0	-	-	-	16.4	29.4
C[C@]1(c2ccccc2)O[C@@H]2C[C@H]3[C@@H]4CCC5=CC(=O)C=C[C@@]5(C)[C@@]4(F)[C@H](O)C[C@]3(C)[C@]2(C(=O)CO)O1	-	-	-	0	-	-	-	-
O=C(Cc1n[nH]c(=O)[nH]c1=O)N/N=C/c1cccc(O)c1	0	14.9	0	0	0	0	0	0
Cc1occc1-c1nnc(SCC(=O)Nc2nc(-c3ccccc3)cs2)o1	0	18.8	0	0	0	0	0	0
Clc1ccc2[nH]c3c(NCCCN4CCOCC4)ncnc3c2c1	0	0	0	0	0	0	-	-
CCCNC(=S)N1CCC(c2nc3cc(C)c(C)cc3[nH]2)CC1	0	32.5	0	-	-	0	0	0
O=C(O)[C@H](/C=C/c1ccccc1)c1ccccc1	-	-	-	0	-	-	-	-
Cc1nc(SCc2cccc(F)c2)[nH]c(=O)c1C#N	0	153.6	0	0	0	0	0	0
Cc1nc2cccc([N+](=O)[O-])c2n1CCCN(C)C	-	-	-	0	-	-	-	-
COc1ccc(C(=O)CSc2nnc(C3CC3)n2N)cc1	0	21.4	0	0	0	0	0	0
CC(C)NC(=O)c1ccccc1NC(=O)/C=C/c1cccc([N+](=O)[O-])c1	-	25.4	0	-	-	-	11.0	21.6
CCCCCCc1cc2cc(S(=O)(=O)c3ccc(C)cc3)c(=O)oc2cc1O	-	44.9	0	-	-	-	14.9	41.5
CCc1ccc(-c2cc(C(F)(F)F)n3nc(C(=O)Nc4c(C)nn(Cc5ccc(F)cc5)c4C)cc3n2)s1	0	13.1	0	-	-	0	0	0
CN(Cc1nc(-c2ccccn2)no1)S(=O)(=O)c1ccccc1	0	0	0	0	0	0	0	0
Cc1c(/C=N/n2cnnc2)c2ccccc2n1C	0	11.9	0	0	0	0	0	0
CN1C(=O)/C(=C/c2ccccc2OCc2cccc(F)c2)NC1=S	0	146.0	0	-	-	0	0	0
CCN(CC)c1ccc(/C=C/c2nc3ccccc3s2)cc1	66.1	17.1	0	-	-	0	0	0
CCOC(=O)c1[nH]c(C)c(C(=O)Nc2ccc(C)c(F)c2)c1C	-	43.8	0	0	0	-	0	0
CC1(C)[C@H]2CC[C@]1(C)[C@H](OC(=O)/C=C/c1ccccc1)C2	-	-	-	0	-	-	-	-
O=C(c1ccco1)n1c(=S)nc2ccccn21	0	0	0	0	0	0	-	-
CCOC(=S)SCC(=O)Nc1nc(-c2ccc(Br)cc2)cs1	-	16.2	0	-	-	-	0	0
Cc1[nH]nc(N=CC2=C(O)CC(C)(C)CC2=O)c1-c1ccccc1	0	14.0	0	0	0	0	0	0
SMILES	S1P2 blocker	GALR2 agonist	GALR2 antag	Smad3 FoxH1 inh	MT1-MMP txn act	S1P2 ag	GALR2 agon conf	BLA activ ctr
C=CCn1c(N)c(C(=O)OC(C)(C)C)c2nc3ccccc3nc21	0	0	0	0	0	0	-	-
[Cu].c1ccc2c(c1)-c1nc-2nc2[n-]c(nc3nc(nc4[n-]c(n1)c1ccccc41)-c1ccccc1-3)c1ccccc21	-	-	-	0	-	-	-	-
O=C(NC(=S)Nc1nc2ccccc2s1)c1cccs1	-	0	0	-	-	-	-	-
Oc1ccc2ccccc2c1CNc1cnc2ccccc2c1	0	0	0	-	-	0	-	-
CCCCCCc1cc2cc(S(=O)(=O)c3ccc(Cl)cc3)c(=O)oc2cc1O	-	19.9	0	-	-	-	15.1	46.1
Cc1cc(=O)[nH]c(-n2nc(C)c(Oc3ccccc3O)c2C)n1	0	32.2	0	0	0	0	27.4	59.8
C[Si](C)(c1ccc(C(=O)O)cc1)c1ccc(C(=O)O)cc1	-	-	-	0	-	-	-	-
Cc1ccc(-c2nnn(CC(=O)N3CCCc4ccccc43)n2)cc1	0	0	0	0	0	0	-	-
CC(=O)Nc1ccc(Sc2ncccc2C(=O)Nc2ccc(OC(F)(F)F)cc2)cn1	0	22.4	0	-	-	0	15.8	42.9
NC(=O)c1ccc(NC(=O)COC(=O)c2c3c(nc4ccccc24)/C(=C\c2cccs2)CCC3)cc1	-	0	0	-	-	-	-	-
